Source: PubChem BioAssay
HepG2 tox = qHTS for Inhibitors of TGF-b: Cytotox Counterscreen. AID 588856, 2011. Potency, µM (titrated, usually from 46.1 µM), for inactives: at the top dose activity change, negative = cytotoxicity, usual class: cytotoxic. HepG2 CAGA-GFP viability, ATP luminescence, 18 h. actives 0.76% (n = 410,000)
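CellTiter-Glo luminescence gave cytotoxicity after 18 hours at 37 degrees C. The cells were HepG2 CAGA-GFP in 1% FBS DMEM, stimulated with 500 pg/mL TGF-beta after compound addition. %Activity was normalised to no-cell wells (complete cell-killing) and DMSO (no toxicity), and curves were fitted and classified.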
TGFb inhibitor = qHTS for Inhibitors of TGF-b. actives 1.2% (n = 410,000). Potency, µM (titrated, usually from 46.1 µM), inactives show at the highest dose activity, negative = inhibition, actives largely listed as inhibitors. HepG2 CAGA-GFP TGF-b/SMAD3 reporter, GFP fluorescence, 18 h; TGF-beta stimulated, 500 pg/mL final; further: on the % scale 0 is the no-effect control and ±100 the full control effect; nearly all actives have a fitted effect of over 65% in size
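Read-out: total well GFP (ex488/em500-530) summed from mean per-cell fluorescence. Cells: HEPG2 CAGA-GFP, 1% FBS DMEM, 18 h at 37 degrees C with 500 pg/mL final TGF-beta. Unstimulated wells served as the full-inhibition control; stimulated DMSO wells = 0%.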
GLP1R inv ag = qHTS of GLP-1 Receptor Inverse Agonists (Inhibition Mode); Glucagon-like peptide 1 receptor (Homo sapiens), P43220; HEK293 GLP-1R CRE-luciferase, luminescence, 24 h; GLP-1R form is constitutively active; Potency, µM (titrated, usually from 38.3 µM), inactives show at the top dose activity change, negative = inhibition, actives largely listed as inhibitors; actives 1.6% (n = 410,000); further: on the % scale 0 is the no-effect control and ±100 the full control effect; nearly all actives have a fitted effect of over 55% in size
Target sequence (P43220 whole entry, looked up): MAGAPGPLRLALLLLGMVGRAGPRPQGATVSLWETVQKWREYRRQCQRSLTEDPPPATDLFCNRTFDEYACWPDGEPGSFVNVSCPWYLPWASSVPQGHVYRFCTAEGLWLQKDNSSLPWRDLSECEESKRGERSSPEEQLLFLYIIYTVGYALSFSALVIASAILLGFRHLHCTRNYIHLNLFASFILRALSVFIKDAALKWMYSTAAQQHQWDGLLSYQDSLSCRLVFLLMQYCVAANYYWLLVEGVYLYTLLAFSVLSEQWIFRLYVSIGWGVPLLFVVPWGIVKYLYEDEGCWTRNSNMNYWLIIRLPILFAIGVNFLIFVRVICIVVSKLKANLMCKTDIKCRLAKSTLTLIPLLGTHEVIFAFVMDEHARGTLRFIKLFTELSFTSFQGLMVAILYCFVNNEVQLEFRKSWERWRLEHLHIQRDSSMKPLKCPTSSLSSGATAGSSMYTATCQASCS
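qHTS in 1536-well format: reporter HEK293 cells expressing constitutive GLP-1R activity in DMEM + 10% Nu serum, 24 hr with compounds at 37 deg C, luminescence read after 12 min with detection reagent.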
ATXN2 expr inh = Primary qHTS for Inhibitors of ATXN expression; HEK-293 ATXN2-luciferase reporter, luminescence, 24 h; Potency, µM (titrated, usually from 57 µM), without a hit: top-dose activity change, negative = inhibition, usual class: inhibitors; actives 0.72% (n = 360,000); AID 1745845, 2022; further: on the % scale 0 is the no-effect control and ±100 the full control effect; nearly all actives have a fitted effect of over 55% in size
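qHTS (up to 57 uM final) was run with 24 h compound exposure of reporter cells at 37 °C. Each well was multiplexed: SteadyGlo luminescence measured ATXN2-luciferase expression after a fluorogenic Gly-Phe-AFC viability readout (25 uM final).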
ATXN viability = Viability Counterscreen for Primary qHTS for Inhibitors of ATXN expression. S2 cells (HEK-293 line with an ATXN2-luciferase reporter) viability, CellTiter-Fluor protease fluorescence, 24 h. Potency, µM (highest dose often 56.7 µM), hits mostly cytotoxic. actives 0.49% (n = 400,000); further: nearly all actives have a fitted effect of over 40% in size
GLP1R ag = qHTS of GLP-1 Receptor Agonists | Potency, µM (top dose mostly 45.6 µM), inactives show at the highest dose activation, most hits filed as activators | Glucagon-like peptide 1 receptor (Homo sapiens), P43220 | actives 0.007% (n = 380,000) | HEK293 GLP-1R CRE-luciferase, luminescence, 4-6 h; cells express a hypersensitive GLP-1R form; further: % of control where 0% means no effect
An asterisk follows results filed as active; i = inactive; ? = inconclusive; . = no result given; ! = repeats disagree; [ ] = another dose, or the depositor's remark. In the library only some 3.7% were active in any assay of this set; here they are far more common. The call rests on the fitted dose curve; in most records, active means well fitted curve in the direction sought with a large enough effect; inconclusive means small, poorly fitted or top-dose-only effect, or another doubt; inactive means no such curve, though single readings can be large; an effect the other way counts as inactive or inconclusive. Potency means the concentration at half of the fitted maximal effect.

SMILES	HepG2 tox	TGFb inhibitor	GLP1R inv ag	ATXN2 expr inh	ATXN viability	GLP1R ag
Cc1cnc(Nc2nc3ccccc3o2)nc1C(=O)Nc1cccc(C(F)(F)F)c1	5µM*	?	?	-29%	i	-6%
O=[N+]([O-])c1ccc2c(c1)C(=NO)c1cc(F)ccc1-2	-10%	0%	47%	-32%	i	11%
CC(NCc1ccc(-c2ccccc2)cc1)C(O)c1ccccc1 (stereo not drawn)	-65%	?	7.9µM*	?	?	-5%
CC(C)C1C(=O)N(Cc2cn(CCC3OCCO3)nn2)CCS(=O)(=O)N1Cc1ccc(-c2ccc(Cl)cc2)cc1 (stereo not drawn)	-70%	?	?	28µM*	?	2%
Cc1cc(-n2c(SCC(=O)NCCC3=CCCCC3)nc3n[nH]c(C)c3c2=N)ccc1Cl	-79%	?	?	.	?	4%
O=C(c1ccccc1)c1nn(-c2ccc(Cl)cc2)c(=O)cc1C(F)(F)F	-6%	?	4µM*	11µM*	?	30%
COc1cc(/C=C2\SC(=S)N(C(Cc3ccccc3)C(=O)O)C2=O)ccc1O (stereo not drawn)	1%	-8%	-4%	.	13µM*	-4%
CCN(CC)c1ccc(/C=C/c2ccc3ccccc3n2)cc1	3.2µM*	2.5µM*	.	.	.	.
CCOc1ccc(C(=O)Nc2cccc(-c3nc4cc(Cl)cc(Cl)c4o3)c2)cc1	-28%	6%	-6%	7%	i	.
c1ccc(CNc2nc(N3CCOc4ccccc43)nc3c2CCCC3)cc1	.	.	.	0%	.	.
Cc1ccc(CSC2=NS(=O)(=O)c3ccccc32)cc1	-29%	?	.	.	.	.
COc1cccc(NC(=O)Nc2nc(-c3ccc(OC)c(OC)c3)cs2)c1	16µM*	11µM*	?	3.2µM*	8.9µM*	-6%
Cc1ccc(/C=N/Nc2cc(C)nc(NCc3ccccc3)n2)cc1	13µM*	?	2.8µM*	-30%	i	14%
C[N+]1(C)[C@@H]2CC(OC(=O)C(O)(c3cccs3)c3cccs3)C[C@H]1[C@@H]1O[C@@H]12 (stereo partly drawn)	.	.	.	.	.	-2%
CC(C)C[C@H](NC(=O)[C@@H](NC(=O)c1cccc(-c2ccccc2)n1)[C@@H](C)O)B(O)O	.	.	.	0.061µM*	.	.
C[C@@H]1CN(Cc2ccc(F)cc2)[C@@H](C)CN1C(=O)c1cc2c(C(=O)C(=O)N(C)C)cn(C)c2cc1Cl	.	.	.	-17%	.	.
Cc1ccc(N=C(NOCc2ccc(Cl)cc2Cl)c2nonc2N)c(C)c1	-45%	16µM*	?	-37%	i	1%
N#Cc1c(N)n(C2OC(CO)C(O)C2O)c2ncnc(N)c12 (stereo not drawn)	-42%	?	?	0.3µM*	?	-13%
CCOC(=O)N1CCc2c(sc3c2c(=O)n(-c2ccc(Cl)cc2)c(=O)n3CC(C)C)C1	-11%	-2%	7%	.	.	.
CC1(C)CC(C(CCN(Cc2ccccc2)C(=O)c2ccco2)c2ccc(F)cc2)CCO1 (stereo not drawn)	-72%	?	7.9µM*	?	?	-29%
Cc1ccc(-n2ncc3c(Nc4cccc(C(F)(F)F)c4)ncnc32)cc1C	-58%	?	?	48%	i	.
O=C(CCl)Nc1ccc(S(=O)(=O)NC2=NCCCCC2)cc1	-95%	?	?	?	.	-2%
Cc1c(C(=O)c2ccccc2)c2ccccn2c1CCc1ccccn1	-21%	?	?	-27%[11.3 µM]	i	-3%
Nc1nnc(CCOc2ccc(Cl)cc2)s1	-14%	1%	49%	3%	i	0%
COC(=O)c1ccc2nc(NC(=O)C(C)(C)C)sc2c1	-15%	0%	?	?	i	-5%
SMILES	HepG2 tox	TGFb inhibitor	GLP1R inv ag	ATXN2 expr inh	ATXN viability	GLP1R ag
CCNC(=S)NN=C1c2ccccc2-c2ccccc21	5%	?	?	-16%	i	27%
O=C(Nc1cccc(OCC(=O)N2CCOCC2)c1)c1cccc([N+](=O)[O-])c1	18%	10%	15%	.	i	2%
OC1(c2cccnc2)CCN(Cc2ccc3c(c2)CN(Cc2cccc(F)c2F)CCO3)CC1	.	.	.	.	i	.
Oc1ccccc1C1SC(c2ccccc2O)SC(c2ccccc2O)S1 (stereo not drawn)	22µM*	?	1.1µM*	20µM*	.	0%
CC(C)C[C@H]1CN([C@@H](Cc2ccc(O)cc2)CN2CCC[C@@H]2CN2C(=S)NC[C@@H]2Cc2ccccc2)C(=S)N1CC1CCCCC1	-30%	11µM*	?	0%	?	0%
COc1cc(N/N=C/c2ccc(N(C)C)cc2)ncn1	-7%	-25%	?	.	i	-4%
Cc1nc(-c2ccc(C(F)(F)F)cc2)sc1C(=O)NN	-15%	-18%	-12%	16µM*	i	10%
Cn1c(CNc2ccc(Cl)cc2)nnc1SCc1ccccc1	-27%	-11%	-10%	-16%	i	2%
CCCCCCCCCn1c2c(c(=N)c3c1CCC3)CCC2	-72%	4.5µM*	?	2µM*	?	-36%
Cc1ccc(/C=N/n2c(C)nc3ccccc3c2=O)o1	-2%	16%	3%	19%	i	-3%
COc1ccc(C(=O)c2sc(NC(C)C)nc2N)cc1OC	19%	?	1%	1%	i	-39%
Cc1cc(NC(=O)c2cc(-c3ccc(C)s3)nc3ccccc23)no1	-5%	2%	-7%	6%	i	0%
O=C(COc1cccc(NC(=O)c2cccc([N+](=O)[O-])c2)c1)c1ccc(Br)cc1	-22%	?	3.2µM*	?	?	-16%
O=C(CN1CC(c2ccccc2)CC1=O)N/N=C/c1cc(Br)ccc1O (stereo not drawn)	2%	-12%	?	14µM*	i	-7%
COc1ccc(Nc2nc(-c3ccc(C)cc3)nc3ccccc23)c(OC)c1	-31%	?	-16%	.	.	.
CCOC(=O)c1ccccc1NC(=O)CSc1ccc(-c2ccccn2)nn1	-8%	8%	-10%	3.5µM*	?	6%
C#Cc1cccc(C(=O)NCc2nc(-c3ccccc3NC(=O)C3CCCO3)oc2C)c1 (stereo not drawn)	.	.	.	.	i	.
Cc1cc(C)c(NS(=O)(=O)c2ccc(-c3cnc(C4CC4)o3)cc2)c(C)c1	-67%	1.4µM*	?	-31%	?	.
